Assay results published in PubChem BioAssay (NCATS).
Where “and” joins values, the source holds several entries; their conditions need not be identical. Identical values can stand only once. Inconclusive results are not listed. Calls of active or inactive are those of the source. Calls follow the shape of the dose curve; as a rule, active = well fitted inhibition curve with a large enough effect; inconclusive = small, poorly fitted or top-dose-only effect; inactive = flat fitted curve, though single readings scatter.

Legend:
[1] = system: CRL-7250; assay: Cytotoxic Profiling of Annotated Libraries Using Quantitative High-Throughput Screening (AID 1296008); details: Five cell lines viability, CellTiter-Glo ATP luminescence, 48-72 h; max response: stronger effect = lower value; as to max response: % is scaled to controls: 0 for no effect and ±100 for the full control effect
How it was run: (§1)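 Cytotoxicity was measured as CellTiter-Glo ATP luminescence, read after 10 min at room temperature. Compound treatment of the cells lasted 48 or 72 hr at 37 degrees Celsius in a qHTS format.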

[2] = system: HEK293; assay: as above; details: Five cell lines viability, CellTiter-Glo ATP luminescence, 48-72 h; max response: stronger effect = lower value
How it was run: as §1

[3] = system: HaCat; assay: as above; details: Five cell lines viability, CellTiter-Glo ATP luminescence, 48-72 h; max response: stronger effect = lower value
How it was run: as §1

[4] = system: NIH3T3; assay: as above; details: Five cell lines viability, CellTiter-Glo ATP luminescence, 48-72 h; max response: stronger effect = lower value
How it was run: as §1

[5] = system: CRL-7250; assay: qHTS assay to identify novel small-molecules to repurpose for Merkel cell carcinoma treatment (AID 1296009); details: MCC and control cell lines, CellTiter-Glo viability, 72 h; at 44.8 µM (top of the series) unless noted
How it was run: (§2)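 After compound transfer in DMSO, plates were kept 72 hr at 37 degree celsius. Luminescent ATP signal from CellTiter-Glo served as viability measure, normalized against DMSO and no-cell controls.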

[6] = system: HACAT; assay: as above; details: MCC and control cell lines, CellTiter-Glo viability, 72 h; at 44.8 µM (top of the series) unless noted
How it was run: as §2

[7] = system: MCC-13; assay: as above; details: MCC and control cell lines, CellTiter-Glo viability, 72 h; series mostly up to 46 µM
How it was run: as §2

[8] = system: MCC-26; assay: as above; details: MCC and control cell lines, CellTiter-Glo viability, 72 h; series mostly up to 46 µM
How it was run: as §2

[9] = system: MKL-1; assay: as above; details: MCC and control cell lines, CellTiter-Glo viability, 72 h; series mostly up to 46 µM
How it was run: as §2

[10] = system: PAD; assay: qHTS profiling for inhibitors of Plasmodium falciparum proliferation (AID 504749); details: P. falciparum in erythrocytes, SYBR Green DNA, 72 h; series mostly up to 28.7 µM
How it was run: (§3)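 Three-day growth assay of blood-stage parasites in erythrocytes (0.3% parasitemia, 2.5% hematocrit) at 37 C, 5% CO2, quantified by SYBR Green DNA staining after overnight detergent lysis.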

[11] = system: PC15; assay: as above; details: P. falciparum in erythrocytes, SYBR Green DNA, 72 h; series mostly up to 28.7 µM
How it was run: as §3

[12] = system: PC26; assay: as above; details: P. falciparum in erythrocytes, SYBR Green DNA, 72 h; series mostly up to 28.7 µM
How it was run: as §3

[13] = system: PC49; assay: as above; details: P. falciparum in erythrocytes, SYBR Green DNA, 72 h; series mostly up to 28.7 µM
How it was run: as §3

[14] = system: SC27B; assay: as above; details: P. falciparum in erythrocytes, SYBR Green DNA, 72 h; series mostly up to 28.7 µM
How it was run: as §3

[15] = system: TAB109; assay: as above; details: P. falciparum in erythrocytes, SYBR Green DNA, 72 h; series mostly up to 28.7 µM
How it was run: as §3

[16] = system: TAB113; assay: as above; details: P. falciparum in erythrocytes, SYBR Green DNA, 72 h; series mostly up to 28.7 µM
How it was run: as §3

[17] = system: TAB165; assay: as above; details: P. falciparum in erythrocytes, SYBR Green DNA, 72 h; series mostly up to 28.7 µM
How it was run: as §3

[18] = system: W2; assay: as above; details: P. falciparum in erythrocytes, SYBR Green DNA, 72 h; series mostly up to 28.7 µM
How it was run: as §3

[19] = system: KB-3-1; assay: Cytotoxic Profiling of Annotated Libraries Using Quantitative High-Throughput Screening (AID 1296008); details: Five cell lines viability, CellTiter-Glo ATP luminescence, 48-72 h; max response: stronger effect = lower value; as to max response: % is scaled to controls: 0 for no effect and ±100 for the full control effect
How it was run: as §1

[20] = system: HEK293T; assay: qHTS assay to identify novel small-molecules to repurpose for Merkel cell carcinoma treatment (AID 1296009); details: MCC and control cell lines, CellTiter-Glo viability, 72 h; at 44.8 µM (top of the series)
How it was run: as §2
Also: nearly all actives have a fitted effect of over 60% in size.
Potency is read from the fitted curve at half-maximal effect.

C[C@]12CC[C@H]3[C@@H](CCC4=CC(=O)CC[C@@]43C)[C@@H]1CC[C@@H]2C(=O)O
inactive: outcome [1] | max response [2] -4.71% | outcome [3] | max response [4] 3.4% | outcome [5] | outcome [6] | Potency [7] | Potency [8] | Potency [9]

O=c1n(Cl)c(=O)n(Cl)c(=O)n1Cl
inactive: Potency [10] | Potency [11] | Potency [12] | Potency [13] | Potency [14] | Potency [15] | Potency [16] | Potency [17] | Potency [18] | outcome [1] | outcome [3] | max response [19] 7.13% | max response [4] 2.85% | outcome [5] | outcome [6] | Potency [7] | Potency [8] | Potency [9]

Cc1ccc([N+](=O)[O-])[c]2c1[O][Hg]2
active: Potency [1] 1.5 µM | Potency [2] 1.06 µM | Potency [3] 6.68 µM | Potency [4] 4.22 µM | Potency [7] 2.11 µM | Potency [8] 1.88 µM | Potency [9] 0.133 µM

CC(Cc1ccccc1)NCCCCl (stereo not drawn)
inactive: outcome [1] | max response [2] 0.613% | outcome [3] | max response [4] 3.33% | outcome [5] | outcome [6] | Potency [7] | Potency [8] | Potency [9]

Cc1nnc2n1-c1sc(CCC(=O)N3CCOCC3)cc1C(c1ccccc1Cl)=NC2
inactive: outcome [1] | outcome [2] | max response [19] -14.1% and 0.342% | max response [4] 2.45% | outcome [5] | outcome [20] | Potency [7] | Potency [8] | Potency [9]

CCCC(C)C1(CC)C(=O)N=C(S)NC1=O (stereo not drawn)
inactive: max response [1] -2.8% | outcome [2] | max response [3] -26.2% | max response [4] -2.94% | outcome [20] | Potency [7] | Potency [8] | Potency [9]

CC(Cc1ccc2c(c1)OCO2)NO (stereo not drawn)
inactive: max response [1] -0.759% | max response [2] -1.22% | max response [3] -1.01% | max response [19] -9.46% | max response [4] 3.02% | Potency [7] | Potency [8] | Potency [9]

C[C@@H]1C[C@@H]([C@H](O)CC2CC(=O)NC(=O)C2)C(=O)[C@@H](C)C1
active: Potency [1] 1.33 µM and 833 nM | Potency [2] 0.469 µM | Potency [3] 2.35 µM | Potency [19] 3.66 µM and 1.48 µM | Potency [4] 473 nM and 235 nM | Potency [7] 944 nM and 4.69 µM | Potency [9] 1.66 µM

C[N+](C)(C)CCOC(=O)C(O)(c1ccccc1)c1ccccc1
inactive: Potency [10] | Potency [11] | Potency [12] | Potency [13] | Potency [14] | Potency [15] | Potency [16] | Potency [17] | Potency [18] | max response [1] 1.11% | max response [2] -0.686% | max response [3] 1.68% | max response [19] -1.19% | max response [4] 2.06% | Potency [7] | Potency [8] | Potency [9]

CN1C(=O)CN=C(c2ccccc2)c2cc([N+](=O)[O-])ccc21
inactive: Potency [10] | Potency [11] | Potency [12] | Potency [13] | Potency [14] | Potency [15] | Potency [16] | Potency [17] | Potency [18] | outcome [1] | outcome [3] | max response [19] 9.64% | outcome [4] | outcome [5] | outcome [6] | Potency [7] | Potency [8] | Potency [9]

CC(C(O)c1ccccc1)N(C)C/C=C/c1ccccc1 (stereo not drawn)
inactive: max response [1] -8.13% | max response [2] -9.94% | outcome [3] | max response [4] 2.21% | outcome [6] | Potency [7] | Potency [8] | Potency [9]

CCCCCCCCCCCC[N+](C)(C)CCOc1ccccc1
active: Potency [10] 7.94 µM | Potency [11] 10 µM | Potency [12] 13.5 µM | Potency [13] 8.91 µM | Potency [14] 7.08 µM | Potency [15] 5.01 µM | Potency [16] 4.47 µM | Potency [17] 5.62 µM | Potency [18] 3.79 µM | Potency [1] 18.8 µM | Potency [2] 8.41 µM | Potency [3] 16.8 µM | Potency [8] 23.7 µM | Potency [9] 2.66 µM

CC[n+]1c(-c2ccccc2)c2cc(N)ccc2c2ccc(N)cc21
active: Potency [10] 199 nM and 316 nM | Potency [11] 251 nM and 891 nM | Potency [12] 1.51 µM and 2.13 µM | Potency [13] 178 nM and 316 nM | Potency [14] 126 nM and 355 nM | Potency [15] 70.8 nM and 158 nM | Potency [16] 100 nM and 316 nM | Potency [17] 17.8 nM and 224 nM | Potency [18] 21.3 nM and 37.9 nM | Potency [1] 6.68 µM | Potency [2] 0.596 µM | Potency [19] 8.2 µM and 23.1 µM | Potency [9] 0.668 µM

CC1Sc2c(C(=O)O)c(=O)c3cc(F)c(N4CCNCC4)cc3n21 (stereo not drawn)
inactive: max response [1] -1.22% | max response [2] 4.19% | max response [3] 0.258% | outcome [4] | Potency [7] | Potency [8] | Potency [9]

NC(=O)OCCCc1ccccc1
inactive: Potency [10] | Potency [11] | Potency [12] | Potency [13] | Potency [14] | Potency [15] | Potency [16] | Potency [17] | Potency [18] | outcome [1] | outcome [3] | max response [19] -19.1% | outcome [4] | outcome [5] | outcome [6] | Potency [7] | Potency [8] | Potency [9]

COc1cc(CC#N)cc(OC)c1OC
inactive: max response [1] -2.26% | max response [2] -3.74% | outcome [3] | max response [4] -3.69% | outcome [6] | Potency [7] | Potency [8] | Potency [9]

Sc1ccccc1Cl
inactive: max response [1] 1.34% | max response [2] -0.79% | max response [3] -3.98% | max response [4] 2.05% | Potency [7] | Potency [8] | Potency [9]

CC[C@]1(O)CC[C@H]2[C@@H]3CCC4=CCCC[C@@H]4[C@H]3CC[C@@]21C
inactive: Potency [11] | Potency [12] | Potency [13] | Potency [15] | max response [1] -110% | max response [2] -119% | Potency [8] | Potency [9]
